In PubChem BioAssay AID488841 (Sanford-Burnham Center for Chemical Genomics, 2010) one finds inhibition data, which are given here for 102 compounds.

About 380 (27%) of roughly 1,400 compounds were called active.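 Rule for the calls: active = mean inhibition above 50% across duplicate retests at 10 µM; inactive = the rest.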 The list shows a part of the results.

The assay is described as follows: yeast NALP1 reporter signal suppression – S. cerevisiae, luminescence, single concentration, NALP1 inhibitor project, confirmation (AID 488841).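 Note: plate controls were DMSO in galactose medium for no effect and cells in plain SD medium for full effect.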 The settings on record: S. cerevisiae NALP1/ASC/Caspase-1 reporter, beta-gal luminescence; at 10 µM; stronger effect = higher value.
The term inhibition denotes the percentage by which the read-out fell short of the control. On to `CCN(CC)S(=O)(=O)c1cccc(C(=O)Oc2cccc(NC(=O)c3cccs3)c2)c1`, for which the inhibition is 36% (inactive).

Regarding `CC(C)c1ccc(-c2c(C#N)c(N)nc3c2CCCCC3)cc1`, the inhibition is 23.8% (inactive). For `N=c1n(CC(=O)c2ccc([N+](=O)[O-])cc2)c2ccccc2n1Cc1ccccc1Cl`, the inhibition was 25.6% (inactive).

In the case of `COC(=O)c1cc(OC)c(OC)cc1NC(=S)N1CCN(c2ccccc2)CC1`, the inhibition is 30% (inactive). The value for `O=c1sc(Nc2ccccc2)nc2ccsc12` was 78.8% (active); that for `Cc1ccc(Sc2nnc(Cc3ccccc3)c3ccccc23)cc1` was 38.2% (inactive). The value for `COc1ccccc1OCC(=O)N/N=C/C=C/c1ccc([N+](=O)[O-])o1` was 32.6% (inactive). In the case of `COC(=O)c1ccc(NC(=O)c2ccccc2N(C)S(=O)(=O)c2ccccc2)cc1` it was 37% (inactive); in that of `C=CCc1cc(Cl)ccc1OCCOCCNCCOC`, 41.8% (inactive).

Take `C1=CC2CC1CC2CN1CCN(Cc2ccccc2)CC1` (configuration not stated): the inhibition is 46.4% (inactive).

For the compound `O=C1C(Nc2ccccc2)=C/C(=N/S(=O)(=O)c2cccs2)c2ccccc21`, the inhibition was 49.6% (inactive).

`CN(C)CCCN(C(=O)c1sc2ccccc2c1Cl)c1nc2ccc(F)cc2s1`: the inhibition was 45.3% (inactive). Consider `O=C(O)[C@@H](c1ccccc1)N1Cc2ccccc2C1=O`, for which the inhibition was 26.9% (inactive). In the case of `CN(C)CCCN(C(=O)c1ccc2c(c1)CCCC2)c1nc2ccc(F)cc2s1` it was 64.8% (active).

With `Cc1c(C)c2cc(Cl)c(O)c(CN3CCCCC3)c2oc1=O`, the inhibition is 31.9% (inactive). With `CC(=O)OCC(=O)[C@H]1CC[C@H]2[C@@H]3CC=C4C[C@@H](O)CC[C@]4(C)[C@H]3CC[C@]12C`, the inhibition is 4.15% (inactive). In the case of `Nc1nc(-c2ccco2)nn1S(=O)(=O)c1ccccc1` it was 23.4% (inactive); in that of `COc1cc(Br)cc(C=Nc2cccc(C(F)(F)F)c2)c1O`, 11.4% (inactive); in that of `O=C(CCl)Nc1cc(-c2ccccc2)nn1-c1ccccc1`, 68.9% (active).

Take `O=C1c2cccc(O)c2C(=O)c2c(O)cccc21`: the inhibition was 62.8% (active).

`Cn1c(=O)n(CCCOc2ccc(Cl)cc2)c2ccccc21`: the inhibition was 45.5% (inactive). In the case of `CCCc1cc(C(=O)Nc2cccc(Cl)c2)no1` it was 67.2% (active); in that of `C(=C\c1nc(N2CCCC2)c2ccccc2n1)/c1ccccc1`, 78.1% (active); in that of `O=C(N/N=C/c1ccncc1)c1cc2ccccc2o1`, 47.5% (inactive). The value for `COc1ccc(N(C)C2=NS(=O)(=O)c3ccccc32)cc1` was 27.9% (inactive); that for `N#C/C(=C/c1cccs1)c1nc2ccccc2[nH]1` was 89% (active).

Take `N/C(Cc1ccc(Cl)cc1Cl)=N\OC(=O)c1cccs1`: the inhibition is 51.2% (active).

`COc1ccc(/C=N/N2CCOCC2)cc1COc1ccc(Cl)cc1`: the inhibition was 51.8% (active). In the case of `C/C(=N/Nc1ccc([N+](=O)[O-])cc1)c1ccc(C)cc1C` it was 49% (inactive); in that of `CC(C)c1ccc(N2C(=O)CC(Sc3ncn[nH]3)C2=O)cc1` (configuration not stated), 48.5% (inactive); in that of `O=[N+]([O-])c1cc(C(F)(F)F)ccc1NCCc1c[nH]c2ccc(O)cc12`, 51.8% (active). In the case of `CCCCNc1nc2ccccc2[nH]1` it was 20.4% (inactive). As to `COc1cccc(/C=N/NC(=O)CNC(=O)C2COc3ccccc3O2)c1O` (configuration not stated), the inhibition is 41% (inactive).

`Nc1nc(-c2ccc(Oc3ccccc3)cc2)cs1`: the inhibition was 98.5% (active). The value for `COc1ccc(/C=N/OC(=O)Nc2ccccc2)cc1[N+](=O)[O-]` was 23.2% (inactive). In the case of `Cc1ccc(C(=O)Nc2ccc3nc(C)sc3c2)s1` it was 77% (active); in that of `O=C1C(Cl)=C(N2CCN(c3ccccc3[N+](=O)[O-])CC2)C(=O)c2ccccc21`, 47.2% (inactive); in that of `COc1ccc(-c2cc(-c3cc(OC)ccc3O)[nH]n2)cc1`, 49.4% (inactive). With `O=C(COc1ccc(CO)cc1Cl)Nc1ccc(F)cc1`, the inhibition was 25.6% (inactive).

On to `O=C(O)CC1NC(=S)N(c2ccccc2)C1=O` (configuration not stated), for which the inhibition is 29.9% (inactive).

`Cc1c(Cl)cccc1NC(=O)c1cccc(OC(F)F)c1`: the inhibition was 53% (active). In the case of `Cc1sc(NC(=O)c2cc3ccccc3oc2=O)c(C(=O)OC(C)C)c1-c1ccccc1` it was 28.5% (inactive). In the case of `CCNc1c(C(=O)O)ccc2c1C(=O)c1ccccc1C2=O` it was 32.4% (inactive); in that of `Cc1cc(C)cc(OCc2nnc(SCC(=O)OC(C)C)o2)c1`, 47% (inactive); in that of `O=C(CN1C(=O)C2C3C=CC(C3)C2C1=O)NCCc1ccccc1` (configuration not stated), 24.9% (inactive). In the case of `O=[N+]([O-])/C=C/c1ccc2c(ccn2Cc2ccccc2)c1` it was 99.9% (active); in that of `O=S(=O)(Nc1cc(Sc2cccc3cccnc23)c(O)c2ccccc12)c1ccc(F)cc1`, 56.7% (active). For the compound `CN1CCN(C(=O)CSc2nc3c(c(=O)n(C)c(=O)n3C)n2C)CC1`, the inhibition was 29.1% (inactive). In the case of `O=C(CN1CCN(c2ccccc2)CC1)Nc1ccc2c(c1)CCC2` it was 22.7% (inactive). The value for `CCOc1nnc(C)c2c(C)n(-c3cccc(Cl)c3)nc12` was 25.5% (inactive).

As to `CCOc1ccccc1C(=O)Nc1cnn(Cc2ccc(F)cc2)c1`, the inhibition is 57.7% (active). On to `O=C1C2C(C(=O)N1/N=C/c1cc(Br)cc([N+](=O)[O-])c1O)C1C=CC2C12CC2` (configuration not stated), for which the inhibition is 59.4% (active). Take `CSc1ccc(CN(C)CC(=O)Nc2ccc(C)cc2Br)cc1`: the inhibition is 47.1% (inactive). The value for `Cc1ccc(/C=C/C(=O)NCc2ccc3c(c2)OCO3)o1` was 36% (inactive); that for `CCn1c(N2CCN(C(=O)C34CC5CC(CC(C5)C3)C4)CC2)nc2ccccc21` was 44.6% (inactive).

`CCCSc1ccc2nc(-c3ccccc3)cn2c1`: the inhibition is 75.4% (active). The value for `Cc1ccc(S(=O)(=O)NCC(=O)N(CC(=O)NC(C)(C)C)Cc2cccs2)cc1` was 31.3% (inactive); that for `COC(=O)c1ccc(NC(=O)CN2C(=O)CNC2=O)cc1` was 32.5% (inactive). In the case of `O=[N+]([O-])/C(C(=C(Cl)Cl)N1CCN(Cc2ccccc2)CC1)=C1\NCCN1Cc1ccc(Cl)nc1` it was 35.4% (inactive); in that of `COc1ccc(C(=O)c2c(C(F)(F)F)oc3c2C(=O)c2ccccc2C3=O)cc1`, 22.6% (inactive). The value for `CC1CCCCN1S(=O)(=O)c1cnc(Cl)c(Br)c1` (configuration not stated) was 68.1% (active); that for `O=C(COc1ccc(Br)cc1Br)NC(=S)Nc1cccc(CO)c1` was 29.1% (inactive); that for `CC1(C)CC(=O)c2c(-c3cccs3)n[nH]c2C1` was 38.8% (inactive). For `Nc1c(Cl)ncnc1N/N=C/c1ccccn1`, the inhibition was 71.3% (active). In the case of `Cc1ccsc1/C=N/n1c(-c2ccccn2)n[nH]c1=S` it was 37.9% (inactive); in that of `C=CCn1c(CNC(=O)c2cccs2)nnc1SCC(=O)Nc1ccc(C(=O)O)cc1`, 24.2% (inactive).

In the case of `CN(Cc1ccccc1)C(=O)c1ccc([N+](=O)[O-])o1`, the inhibition was 40.2% (inactive).

As to `Cc1cccc(/C(N)=N/OC(=O)c2cccc3ccccc23)c1`, the inhibition is 28.9% (inactive). Consider `CCOC(=O)C1C(=O)Oc2ccc3ccccc3c2C1C1CCOC1=O` (configuration not stated), for which the inhibition was 19.4% (inactive).

Turning to `c1ccc(CCNc2nc(-c3cccnc3)cs2)cc1`, the inhibition was 32.7% (inactive). In the case of `CC(C)N(C)CCOC(=O)c1ccccc1Br` it was 30.6% (inactive). On to `Cc1ccc2nc(Cl)c(C3CC(c4cccs4)=NN3C(=O)CCCC(=O)O)cc2c1` (configuration not stated), for which the inhibition is 33.7% (inactive).

As to `O=C(CCCN1C(=O)c2ccccc2C1=O)Oc1ccc(Cl)cc1`, the inhibition was 37.3% (inactive). In the case of `Cc1ccc(/C=N/Nc2ccnc3cc(Cl)ccc23)c(C)c1` it was 38.3% (inactive); in that of `O=[N+]([O-])c1ccc(/C=N/NS(=O)(=O)c2ccc(Cl)cc2)o1`, 36.3% (inactive); in that of `CCN(CC)C1CC(=O)N(c2cccc(C)c2)C1=O` (configuration not stated), 57.5% (active). In the case of `COc1ccc(Nc2ncccc2C(=O)NCc2ccccc2)cc1` it was 46.5% (inactive); in that of `COc1ccc(/C=C2\SC(N3CCc4ccccc4C3)=NC2=O)cc1`, 69.8% (active); in that of `CC(C)(C#CCN1CCCCC1)OCCOC(c1ccccc1)c1ccccc1`, 28.1% (inactive). Consider `CC(C)CC(=O)c1c[nH]c(C(=O)NCc2cccs2)c1`, for which the inhibition was 22.6% (inactive). The value for `CN1CCN(C2=C(Cl)C(=O)C(c3cnc(N4CCCCC4)s3)=C(Cl)C2=O)CC1` was 29.9% (inactive); that for `CCCCCCOc1ccc(N2C(=O)CC(N3CCC(C(=O)OCC)CC3)C2=O)cc1` (configuration not stated) was 21.6% (inactive). The value for `O=C(Nc1ccc2c(c1)Cc1ccccc1-2)c1ccncc1` was 64.8% (active); that for `Cc1ccc(-c2csc3ncnc(Oc4cccc5ccc(C)nc45)c23)cc1` was 19.6% (inactive). Consider `CCCCNC(=O)Nc1cc(C)on1`, for which the inhibition is 23.2% (inactive).

For the compound `CCOC(=O)C(C(=O)OCC)C(C(=O)OCC)N1CCOCC1` (configuration not stated), the inhibition is 64.8% (active). The value for `O=[N+]([O-])c1ccc(-n2nnnc2-c2ccccc2)cc1` was 0.15% (inactive); that for `COc1cccc(CN2CCC(C(=O)N3CCN(c4ccccc4F)CC3)CC2)c1OC` was 37.2% (inactive); that for `NC(C(=O)O)C1CC(Cl)=NO1` (configuration not stated) was 24.8% (inactive).

Turning to `CCCc1ccc(-c2c(C)sc(N)c2C#N)cc1`, the inhibition is 39% (inactive). Take `O=S(=O)(NC1CCCCC1)c1ccc(F)c2ccccc12`: the inhibition is 51.6% (active). In the case of `O=C(NC1CCCC1)C(c1ccccn1)N(C(=O)c1csnn1)C1CC1` (configuration not stated) it was 18.6% (inactive); in that of `CC1(O)N(Cc2ccccc2)C(=O)OC12CCCCC2` (configuration not stated), 29.2% (inactive); in that of `O=C(Nc1ccc(Br)c(Cl)c1)C1CC1`, 56.2% (active). The value for `CS(=O)(=O)N(Cc1ccccc1)c1ccc(C(=O)Nc2ccc3c(c2)OCO3)cc1` was 33.1% (inactive); that for `N#CC(C#N)=C(Nc1ccc(F)cc1)SCc1cccc(Br)c1` was 50.1% (active). In the case of `COc1ccc(CCNC(=O)CN2CCC(C)CC2)cc1OC` it was 22.5% (inactive); in that of `C(=C\c1nc(N2CCCCCC2)c2ccccc2n1)/c1ccccc1`, 70.2% (active); in that of `CSc1ccccc1NC(=O)Nc1ccccc1Cl`, 30% (inactive). As to `CC(C)COC(=O)Nc1nnc(SCc2ccccc2F)s1`, the inhibition was 49.2% (inactive). The value for `CN(Cc1ccccc1)c1ncnc2c1cnn2-c1ccccc1` was 49.5% (inactive). Turning to `CCC(=O)N(Cc1cc2c(C)ccc(C)c2[nH]c1=O)C1CCCCC1`, the inhibition was 27.1% (inactive).
